Bioassay records deposited in PubChem BioAssay by National Center for Advancing Translational Sciences (NCATS).
A selection: hits, their analogues and other compounds. The true share with any hit is near 5.7%.
D3 ag: agonists of human D3 dopamine receptor; P35462; max activation, %; D3R DiscoveRx beta-arrestin cells, luminescence, 90 min; actives 0.58% (n = 410,000); in the data active means max activation above about 30%
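Agonist-mode cell screen: cells plated at 1500/well and incubated overnight at 37 °C, then exposed to library compounds for 90 min at 37 °C. Detection reagent was added for 30–60 min at room temperature, and luminescence was read.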
GLP1R cytotox: cytotoxicity counter-screen for GLP-1 receptor inverse agonists | HEK293 cAMP-luciferase reporter cells, luminescence, 24 h | Potency, µM (doses to about 38.3 µM), usual class: inhibitors | actives 0.13% (n = 410,000) | AID 624418;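 further: loss of luciferase light is scored as toxicity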
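A 23 nL compound transfer followed 12 hours of cell culture at 37 deg C; exposure then lasted 24 hr. Luciferase assay detection reagent was dispensed and plates read for luminescence after a 12 min room-temperature wait.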
ClpP mod: qHTS Assay for Activators of ClpP. ATP-dependent Clp protease proteolytic subunit (Bacillus subtilis (strain 168)), P80244. purified B. subtilis ClpP, FRET peptide cleavage, 20 min. Potency, µM (doses to about 57.5 µM). actives 1.9% (n = 340,000). AID 651965, 2013; active means well fitted falling curve with a large enough effect; inconclusive means small, poorly fitted or top-dose-only effect; inactive means no such curve, though single readings can be large or run the other way; further: the source files actives as falling curves though it sought activators and does not explain the sign; nearly all actives have a fitted effect of over 65% in size
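ClpP 10 microg/mL final, pH 8 Tris/KCl buffer with BSA, glycerol, Tween-20; compound pinned in; FRET-FV substrate; RT 20 min; Ex320/Em430; ΔFRET vs ADEP 5.8 microM, DMSO, no enzyme.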
D3 antag: blocks the human D3 dopamine receptor. D3R cells, DiscoveRx beta-arrestin luminescence, antagonist mode; active compounds read low. actives 2.5% (n = 360,000). max response, negative = inhibition, %. P35462; in the data active means max response below about -50%; inconclusive means no clear call, values can overlap the other calls
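Cells expressing the human receptor were seeded at 1500 cells/well, incubated overnight at 37 degrees C in 5% CO2, then exposed to library compounds with dopamine controls for 90 minutes at 37 degrees C before luminescent detection.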
GLP1R inv ag: inverse agonists of human GLP-1 receptor; P43220; HEK293 GLP-1R CRE-luciferase, luminescence, 24 h; GLP-1R form is constitutively active; Potency, µM (top dose mostly 38.3 µM), usual class: inhibitors; actives 1.6% (n = 410,000); further: nearly all actives have a fitted effect of over 55% in size
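GLP-1R inverse agonism mode: basal reporter luminescence in engineered HEK293 cells measured after one day of compound exposure at 37 deg C, with a 12 min room-temperature detection step.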
GLP1R ag: GLP-1 receptor (human) agonism | HEK293 GLP-1R CRE-luciferase, luminescence, 4-6 h; cells express a hypersensitive GLP-1R form | Potency, µM (top dose mostly 45.6 µM), usual class: activators | actives 0.007% (n = 380,000) | AID 624172
Each line names hits and unclear results; the compound was inactive in the other large screens. Unless noted, the call rests on the fitted dose curve; in most records, active means well fitted curve in the direction sought with a large enough effect; inconclusive means small, poorly fitted or top-dose-only effect, or another doubt; inactive means no such curve, though single readings can be large; an effect the other way counts as inactive or inconclusive.

CCc1ccc(NC(=O)Cn2c(=O)n(Cc3ccc4c(c3)OCO4)c(=O)c3oc4ccccc4c32)cc1	none (no result: D3 antag, GLP1R ag)
CC(C)c1cccc(NC(=O)COC(=O)c2ccccc2OCc2cccc(Br)c2)c1	none (no result: D3 ag, GLP1R cytotox, D3 antag, GLP1R inv ag, GLP1R ag)
COc1ccc(CCNC(=O)c2ccc3c(c2)CCN3S(=O)(=O)c2ccccc2)cc1	GLP1R inv ag inconclusive (no result: D3 antag, GLP1R ag)
Cc1ccc2oc(=O)c3cnn(CC(=O)N4CCN(c5cc(Cl)ccc5C)CC4)c3c2c1	none (no result: D3 antag, GLP1R ag)
COc1ccc(-c2nc3cc(NC(=O)Cc4ccc(Cl)cc4)ccc3o2)cc1OC	none (no result: D3 antag, GLP1R ag)
O=C(CC1NCCC[C@H]1O)Cn1cnc2cc(Br)c(Cl)cc2c1=O (some centres not stated)	none (no result: D3 ag, GLP1R cytotox, ClpP mod, D3 antag, GLP1R inv ag)
O=C(CN1c2ccccc2Sc2ccccc21)NNC(=S)Nc1ccc(Cl)cc1	ClpP mod 25µM
COC(=O)[C@]12CCCCC=C1N(Cc1cccc3ccccc13)C(=O)[C@H](CC(=O)NCc1cccs1)C2	GLP1R inv ag inconclusive
CC(C)N(C(=O)COC(=O)c1cc(Cl)cc(Cl)c1N)C(C)C	ClpP mod 15.8µM, GLP1R inv ag inconclusive
O=C(c1ccco1)[C@@H]1[C@@H]2C(=O)N(c3ccc(Br)cc3)C(=O)[C@@H]2C2c3ccccc3C=CN21 (some centres not stated)	D3 antag -57
COCCNc1nc(Oc2cccc(NC(C)=O)c2)c2sccc2n1	ClpP mod inconclusive
CCOC(=O)C1=C[C@@H](CC)N(S(=O)(=O)c2ccc(C)cc2)[C@H]1c1cccs1	GLP1R inv ag inconclusive
CCN(CC)C(=O)C1=C(C)N(Cc2ccc(F)cc2)C(=O)C(CC(=O)NCCN2CCOCC2)C1 (configuration not stated)	none
CCNCc1nc2cc(Cl)ccc2c(=O)[nH]1	GLP1R cytotox inconclusive, D3 antag inconclusive, GLP1R inv ag 10µM (no result: ClpP mod)
COc1ccc(-n2c(=O)c3sc4ccccc4c3n(CC(=O)NC3CCCCC3)c2=O)cc1	ClpP mod inconclusive (no result: D3 antag)
O=C1CCCN1CCC(=O)N1CCCC(Nc2ccc(F)cc2)C1 (configuration not stated)	ClpP mod 28.2µM
CC1(CCc2ccc3c(c2)OCO3)NC(=O)c2ccccc2N1 (configuration not stated)	ClpP mod 28µM
C[C@@H]1CC=C[C@H]2[C@H]1C(=O)N(Cc1ccccc1)[C@H]2c1ccc(-c2ccc(F)cc2)cc1F	GLP1R inv ag inconclusive
CCN(CC)S(=O)(=O)c1ccc2c(c1)N(CC(=O)N1CCN(c3cccc(OC)c3)CC1)C(=O)CO2	none (no result: D3 antag, GLP1R ag)
CCN(CC)S(=O)(=O)c1cc(OC)ccc1N=Nc1ccc(O)c2ncccc12	D3 antag -108
Cc1ccc(-c2nn(-c3ccccc3)cc2/C=N/NS(=O)(=O)c2ccccc2)cc1	D3 antag -54
O=C(Nc1ccccc1)N(Cc1cccs1)c1ccc(Cl)cc1	GLP1R inv ag inconclusive (no result: D3 antag, GLP1R ag)
O=C(NC1CCCCC1)c1ccc(Cn2cc(Cl)cn2)cc1	none
CCc1nn2c(=O)cc(COC(=O)c3cccc(NC(=O)CCc4ccccc4)c3)nc2s1	ClpP mod 32µM (no result: D3 antag, GLP1R ag)
COc1ccc(-c2ccccc2[C@H]2[C@@H]3C=CC[C@@H](C)[C@@H]3C(=O)N2Cc2ccccc2)cc1	D3 antag inconclusive, GLP1R inv ag 8.91µM
O=C(CCS(=O)(=O)c1cccc2nsnc12)Nc1ccc(F)cc1	none (no result: D3 antag)
COc1ccc2c(CN(C)c3ccccc3)cc(=O)oc2c1	ClpP mod 22.4µM, GLP1R inv ag inconclusive
Cc1ccccc1-c1nc2c(s1)CCc1onc(-c3ccc(Cl)cc3)c1-2	ClpP mod inconclusive
CCOc1ncccc1C(=O)OCC(=O)Nc1ccc(-c2nc3ccc(C)cc3s2)cc1	ClpP mod 3.55µM
CN(CCN1CCc2ccccc2C1)Cc1nc(Cc2ccccc2F)no1	D3 antag -59, GLP1R inv ag inconclusive (no result: ClpP mod)
CC[C@H](C)[C@H]1CNC(=S)N1CC1CCN(CCC23CC4CC(CC(C4)C2)C3)CC1	D3 antag -83.0
C#CCOCCOCCOCCNc1nc(N2CCN(C(=O)Cn3cc(CCO)nn3)CC2)nc(N2CCN(C(=O)[C@H](Cc3ccc(O)cc3)n3cc(CCO)nn3)CC2)n1	D3 ag 47, D3 antag inconclusive
CC(=O)c1ccc(-c2cc([C@H]3[C@H]4C=CC[C@@H](C)[C@@H]4C(=O)N3Cc3ccccc3)ccc2F)cc1	GLP1R inv ag 11.2µM
CC1(C)O[C@H]2[C@@H](O1)[C@@H](C(=O)Nc1cc(F)ccc1F)O[C@@H]1OC(C)(C)O[C@@H]12	none (no result: D3 antag, GLP1R ag)
Clc1ccc(-c2nc(CSc3ccccn3)cs2)cc1	GLP1R inv ag inconclusive
Cc1ccc(NC2=NCC(=O)N2Cc2ccccc2)c(C)c1	D3 ag 39
COc1ccc(N2CCN(CCCNC(=O)Cn3c(=O)c4cccn4c4ccccc43)CC2)cc1	D3 antag -60.3
Cc1ccc(OCCCCNC2CCCCC2)c(C)c1	D3 antag -79.4, GLP1R inv ag inconclusive
CC(=O)OCCCNc1cc(Sc2ccc(Cl)cc2)c2nonc2c1[N+](=O)[O-]	D3 antag -118
CC(=O)c1ccc(N2CCN(C(=O)c3ccc(Cn4c(=O)[nH]c5ccccc5c4=O)cc3)CC2)cc1	ClpP mod inconclusive (no result: D3 antag, GLP1R ag)
NC(N)=N/N=C(\N=Nc1ccccc1)c1ccc(Cl)cc1	GLP1R cytotox inconclusive, GLP1R inv ag 10µM
CN(C)CCCNc1nc2cc(-c3cccc(Cl)c3)sc2c(=O)n1C	D3 antag -60, GLP1R inv ag inconclusive
COc1cc(Cl)c(C)cc1NC(=O)c1cc2ccc3cccnc3c2[nH]1	none (no result: D3 antag, GLP1R ag)
Cn1c2ccc(F)cc2c2nnc(SCC(=O)Nc3cccc(O)c3)nc21	D3 ag 34, GLP1R ag inconclusive (no result: ClpP mod)
COc1ccc(NC(=O)C(c2ccccc2)n2c(=O)c(-c3ccco3)nc3ccccc32)cc1 (configuration not stated)	GLP1R inv ag inconclusive (no result: GLP1R ag)
CCCCCCNS(=O)(=O)c1ccc(OC)c(OC)c1	D3 ag 32
C=CCC1NCCc2c(Br)cccc21 (configuration not stated)	none (no result: ClpP mod)
